D1 antag = Antagonist of Human D 1 Dopamine Receptor: qHTS; D(1A) dopamine receptor (Homo sapiens), P21728; HEK293 TREx D1 cells, calcium flux, dopamine EC80; active compounds read low; activity change, negative = inhibition, % at 10 µM; actives 3.2% (n = 360,000); in the data active = activity change below about -30%
Target sequence (P21728 whole entry, looked up): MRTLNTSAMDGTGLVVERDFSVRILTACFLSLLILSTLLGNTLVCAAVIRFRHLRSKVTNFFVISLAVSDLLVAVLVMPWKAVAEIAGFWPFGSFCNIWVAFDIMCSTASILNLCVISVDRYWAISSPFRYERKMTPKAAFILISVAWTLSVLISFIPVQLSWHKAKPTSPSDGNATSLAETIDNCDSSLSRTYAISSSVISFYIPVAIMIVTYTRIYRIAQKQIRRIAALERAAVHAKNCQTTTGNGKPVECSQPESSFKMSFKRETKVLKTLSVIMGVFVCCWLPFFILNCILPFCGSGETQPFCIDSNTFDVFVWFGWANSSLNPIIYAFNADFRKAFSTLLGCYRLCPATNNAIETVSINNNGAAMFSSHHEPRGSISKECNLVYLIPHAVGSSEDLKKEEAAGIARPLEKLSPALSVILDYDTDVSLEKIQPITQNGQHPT
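Allosteric or orthosteric antagonism assessed as attenuation of the calcium response to EC80 dopamine, added 180 s after compound, in induced HEK293 Trex D1 cells loaded with no-wash calcium dye.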
D1 ag = Allosteric Agonists of the Human D1 Dopamine Receptor: qHTS; D(1A) dopamine receptor (Homo sapiens), P21728; actives 1% (n = 360,000); activation, % at 2 µM; HEK293 T-REx D1 cells, calcium flux, agonist mode; AID 504660, 2011; in the data active = activation above about 30%
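Agonism was scored from calcium flux recorded over 180 s (1 read/s) after pintool compound addition, following a 10-cycle baseline. Cells were inducible force-coupled HEK293 TREx D1, plated overnight at 30 C and loaded with no-wash calcium dye.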
D3 antag = qHTS of D3 Dopamine Receptor Antagonist: qHTS; D3R cells, DiscoveRx beta-arrestin luminescence, antagonist mode; active compounds read low; actives 2.5% (n = 360,000); max response, negative = inhibition, %; in the data active = max response below about -50%; inconclusive = no clear call, values can overlap the other calls
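Cells expressing the human receptor were seeded at 1500 cells/well, incubated overnight at 37 degrees C in 5% CO2, then exposed to library compounds with dopamine controls for 90 minutes at 37 degrees C before luminescent detection.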
D1 PAM = Potentiators of Human D1 Dopamine Receptor: qHTS | AID 504651, 2011 | potentiation, % at 10 µM | actives 0.036% (n = 360,000) | HEK293 TREx D1 cells, calcium flux, dopamine EC20 potentiation; in the data active = potentiation above about 30%
D3 ag = qHTS of D3 Dopamine Receptor Agonist: qHTS; max activation, %; actives 0.58% (n = 410,000); D3R DiscoveRx beta-arrestin cells, luminescence, 90 min; in the data active = max activation above about 30%
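Agonist mode: compounds and dopamine controls were applied to plated cells for 90 min at 37 degrees C after an overnight attachment at 1500 cells/well. Luminescent read-out followed 30 - 60 minutes at room temperature with DiscoveRx detection reagent.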
Each line names hits and unclear results; the compound was inactive in the other large screens; ! = not confirmed by another sample. Rows were chosen to be rich in hits. Some 6% of all compounds tested hit in one or more screens of this group.

CN(CC(=O)N1CCCc2c1c(=O)oc1ccc(O)cc21)Cc1ccccc1	D3 antag -68.4
COC(=O)Cn1c(=NC(=O)c2nc3ccccc3s2)sc2cc(S(N)(=O)=O)ccc21	none
Cc1cc(NC(=O)CCc2nc3cccnc3n2-c2ccccc2)ccc1Br	none (no result: D3 antag)
CCOc1ccccc1NC(=O)CN(c1ccc(OC)cc1OC)S(=O)(=O)c1ccccc1[N+](=O)[O-]	D1 antag -44
Cc1ccc(C(=O)OCc2nnc(-c3ccccc3)o2)o1	D3 antag inconclusive
O=C(Nc1cc2c(cc1C(=O)c1cccc(Br)c1)OCCO2)c1ccccc1F	none (no result: D3 antag)
Cc1ccc2[nH]c3c(N4CCc5ccccc5C4)ncnc3c2c1	D1 antag -60.6
Cc1ccccc1NC(=O)c1sc2nc3c(cc2c1N)CCCC3	none (no result: D3 antag)
COc1ccccc1Cn1ccn(CC(=O)Nc2c(C)cc(C)cc2C)c(=O)c1=O	none (no result: D3 antag)
O=C(Nc1ccnn1C1CCN(Cc2cc3ccccc3[nH]2)CC1)C1CCOC1 (configuration not stated)	D1 antag -32 (no result: D3 antag, D3 ag)
CCOc1ccc(-c2nc(SCC(=O)Nc3cc(F)ccc3F)n3[nH]c(=O)cc3n2)cc1	none (no result: D3 antag)
O=C(/C=C/c1cccc([N+](=O)[O-])c1)NCc1ccc2c(c1)OCO2	none
COCCn1c(-c2ccc(OC)cc2)cnc1SCC(=O)Nc1ccc(OC)cc1OC	none
Cc1cccc(NC(=O)c2ccc3c(c2)OCCO3)c1	none (no result: D1 PAM)
Cc1ccc(-c2nnc(Nc3ccc(CC(N)=O)cc3)c3ccccc23)cc1S(=O)(=O)NCCO	none
Cc1cc(NCCCCO)n2c(nc3ccccc32)c1C#N	none
Cc1nc(SCC(=O)O)c2oc3ccccc3c2n1	none
COc1ccc2ccc(OC)c(/C=N/NC(=O)c3cc4ccccc4o3)c2c1	D3 antag -87 (no result: D1 antag, D1 ag, D1 PAM)
CCCCCCCCCCCCCCCC(=O)OC[C@H](O)[C@H]1OC(=O)C(O)=C1O	none (no result: D1 antag, D1 ag, D3 antag, D1 PAM)
CC(=O)c1ccc(NC(=O)CSc2nc(=O)n(Cc3ccccn3)c3c2CCC3)cc1	none (no result: D1 antag, D3 antag)
CCCCc1nn(-c2cc(Cl)ccc2OC)c2c1C(=O)CC(C)(C)C2	none
CC[C@H](C)[C@H]1CNC(=S)N1CC1CCN(CC2CCC(C)CC2)CC1 (some centres not stated)	D3 antag -103.8 (no result: D1 antag, D1 ag, D1 PAM)
O=C(C1=C[C@@H](c2ccc(C(F)(F)F)cc2)C[C@@H](OCc2ccc(CO)cc2)O1)N1CCOCC1	none
Clc1ccccc1CN(Cc1ccccc1)c1ncnc2nc[nH]c12	D3 antag -64
CCCCn1c(=N)n(CCOc2ccc(C)cc2)c2ccccc21	D1 ag 50
CCc1nn(CC(=O)NCCCN2CCN(CC)CC2)c(=O)c2cc3occc3n12	D1 antag -35!
COc1ccccc1C(=O)NCC(=O)N=Nc1c(O)n(C(C)C)c2ccccc12	D3 antag -59.1
COc1cc2oc(=O)ccc2cc1-c1c(OC)ccc2ccc(=O)oc12	none (no result: D1 antag, D1 ag, D1 PAM)
Cc1nnc(Sc2nc3ccccc3o2)c2ccccc12	D3 antag -68.5
CCC(=O)Nc1ccc(N2CCN(Cc3ccccc3)CC2)cc1	D3 antag inconclusive
Cc1ccccc1CNC(=O)c1ccccc1N	D3 ag 30
Nc1ccc(SCC(=O)Nc2cccc([N+](=O)[O-])c2)cc1	D1 antag -49
O=C(CSc1nc2ccsc2c(=O)n1Cc1ccccc1F)NCc1ccccc1Cl	none (no result: D3 antag)
O=C(O)CN1C(=O)/C(=C\c2cn(CC(=O)N3CCOCC3)c3ccccc23)SC1=S	D1 ag 31.7
O=C(CCC(=O)N1CCSc2ccccc21)Nc1ccc(F)cc1	D3 antag inconclusive
CC(C)c1ccc(Nc2c([N+](=O)[O-])c(=O)n(C)c3ccccc23)cc1	D1 antag -50
CC(C)[C@H](NC(=O)c1ccc(Cl)c([N+](=O)[O-])c1)C(=O)NCc1ccc(Cl)cc1Cl	D1 antag -39, D3 antag inconclusive
CC(=O)c1c(C(C)=O)c(C)n(NC(=O)c2ccccc2Cl)c1C	D1 antag -49
C=CCSc1nc2ccccc2n1C(=O)/C=C/c1cc(OC)c(OC)c(OC)c1	D3 antag -60.9
Cn1c(O)c(/C=C2\C=Nc3ccccc32)sc1=Nc1ccc(C(=O)O)cc1	none
Cn1c(Cc2csc(N)n2)nnc1SCC(=O)NC1CCCCC1	D3 antag -57.4
COc1ccc(CNC(=O)c2cc3ccccn3n2)cc1OC	none (no result: D3 antag)
O=C(NCCCN1CCCCC1)c1cc(Sc2ccc(Cl)cc2)nc2ccccc12	none (no result: D3 antag)
CC1CCN(CCc2nc3cc(NS(=O)(=O)c4ccccc4)ccc3n2C)CC1	D3 antag -75
Cc1ccc(CNC(=O)CN2C(=O)COc3ccc(S(=O)(=O)Nc4ccccc4)cc32)cc1	none (no result: D3 antag)
COc1ccccc1CN(Cc1c(Cl)cccc1Cl)S(=O)(=O)c1ccc(Br)cc1	none (no result: D3 antag)
Cc1cc(NC(=O)Cc2c(F)cccc2Cl)no1	D1 antag -30.4
O=C(N/N=C/c1sc(N2CCOCC2)nc1-c1ccccc1)c1ccc(O)cc1	none
CCO[C@@H]1OC(C(=O)N2CCOCC2)=C[C@H](c2ccccc2)[C@H]1CCCO	D3 antag -65
Cc1cn2c(=O)cc(COC(=O)c3cccc(NC(=O)c4ccccc4Cl)c3)nc2s1	none (no result: D3 antag)
O=C(NC1CC(=O)N(c2cccc(F)c2)C1)C(c1ccccc1)c1ccccc1 (configuration not stated)	none (no result: D1 antag, D3 antag)
CCOc1ccc(CCNC(=O)Cn2nc(CC)n3c(cc4c(OC)cccc43)c2=O)cc1OCC	none (no result: D3 antag)
CN(C)c1ccc(/C=N/N2C(=S)SC(C)(C)C2N(O)C(=O)Nc2ccc([N+](=O)[O-])cc2)cc1 (configuration not stated)	D3 antag -67
Cc1ccc(NC2=NCC(=O)N2Cc2ccccc2)c(C)c1	D3 ag 39
